Source: PubChem (National Center for Advancing Translational Sciences (NCATS))
In the library only some 11% were active in any assay of this set; here they are far more common.
HADH2 inhib: HADH2 (human) dehydrogenase inhibition. Q99714. recombinant HADH2, NADH fluorescence, beta-hydroxybutyryl-CoA. Potency, µM (titrated, usually from 57.1 µM), hits mostly inhibitors. 3.4% of 73,000 active. AID 886; further: nearly all actives have a fitted effect of over 60% in size
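His-tagged recombinant enzyme from E. coli, 20 nM, preincubated 15 min RT with compound; reaction started with 1 mM NAD+ and 90 uM beta-hydroxybutyryl-CoA in 100 mM Tris-HCl pH 9.0. NADH fluorescence (ex 360/em 450) read over 4 min; last-minus-first difference.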
ALOX15 inhib: blocks human 15-lipoxygenase activity; P16050; purified 15hLO-1, xylenol orange hydroperoxide absorbance; Potency, µM (highest dose often 57.1 µM), most hits filed as inhibitors; 1.4% of 74,000 active; further: nearly all actives have a fitted effect of over 55% in size
Target sequence (P16050 whole entry, looked up): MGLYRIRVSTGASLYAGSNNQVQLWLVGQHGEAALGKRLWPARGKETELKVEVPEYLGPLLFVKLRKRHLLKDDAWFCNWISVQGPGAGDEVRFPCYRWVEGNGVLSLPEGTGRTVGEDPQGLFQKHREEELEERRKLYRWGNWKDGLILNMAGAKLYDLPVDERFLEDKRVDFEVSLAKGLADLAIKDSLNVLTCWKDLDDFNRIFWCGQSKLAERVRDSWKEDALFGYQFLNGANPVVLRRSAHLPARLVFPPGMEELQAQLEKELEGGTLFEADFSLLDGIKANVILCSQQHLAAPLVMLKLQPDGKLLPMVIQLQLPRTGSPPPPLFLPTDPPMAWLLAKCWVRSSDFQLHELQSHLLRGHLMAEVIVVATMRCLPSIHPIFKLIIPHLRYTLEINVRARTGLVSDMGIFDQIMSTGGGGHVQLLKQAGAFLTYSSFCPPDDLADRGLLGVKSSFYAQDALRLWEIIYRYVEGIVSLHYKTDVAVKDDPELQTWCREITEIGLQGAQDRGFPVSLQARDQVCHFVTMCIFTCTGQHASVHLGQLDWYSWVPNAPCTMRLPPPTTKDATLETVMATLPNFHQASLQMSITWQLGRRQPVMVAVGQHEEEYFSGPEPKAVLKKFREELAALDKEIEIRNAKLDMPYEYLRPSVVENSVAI
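Quantitative HTS in 25 mM Hepes pH 7.5 containing 0.01% Triton X-100: human 15hLO-1 at 40 nM, arachidonic acid at 50 uM, 6 min turnover. Product quantified via ferrous oxidation/xylenol orange, 573:405 nm absorbance ratio.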
FLuc inh: inhibitors of firefly luciferase. P08659. purified firefly luciferase, luminescence, 8 min. Potency, µM (doses to about 57.1 µM), actives largely listed as inhibitors. 2.2% of 72,000 active. AID 411; further: nearly all actives have a fitted effect of over 40% in size
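Titration-based qHTS; buffer 50 mM imidazole pH 7.2, 50 mM KCl, 7 mM MgCl2, 10 uM ATP, 0.01% Tween 20, 0.05% BSA; luciferase/luciferin detector mix added after compound; 8 min, ambient; luminescence.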
PK Bst: modulators of Bacillus stearothermophilus pyruvate kinase; purified pyruvate kinase, luminescence ATP production; ribose 5-phosphate activator present at AC10; Potency, µM; 1.2% of 51,000 active; in the data active means potency below about 11 µM; inconclusive means mostly about 12 µM to 25 µM;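 the screen sought inhibitors and activators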
ERK AVP block: inhibitors of vasopressin-stimulated ERK signaling pathway. AID 995. HEK293-V1b, vasopressin-stimulated pERK AlphaScreen. 0.99% of 72,000 active. Potency, µM (top dose mostly 57.5 µM), hits mostly inhibitors; further: nearly all actives have a fitted effect of over 55% in size
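qHTS, compounds titrated on V1b-expressing HEK293 cells. Preincubation 30 min at 37C, vasopressin 25 nM for 5 min, lysis 10 min, bead incubation 5 hr at room temperature.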
HSD17B inh: inhibitors of human HSD17B10 dehydrogenase. 7.6% of 75,000 active. AID 893. recombinant HSD17B10, NADH fluorescence kinetic. Q99714. Potency, µM (doses to about 57.1 µM), usual class: inhibitors;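 further: the protocol describes HADH2 (HSD17B10) and not the HSD17B4 of the title; nearly all actives have a fitted effect of over 70% in size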
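His-tagged E. coli-expressed HADH2 at 20 nM in 100 mM Tris-HCl pH 9.0 with 0.01 % Tween-20, preincubated 15 min with compound at room temperature. Reaction with 1 mM NAD+ and 90 uM beta-hydroxybutyryl coenzyme A; NADH fluorescence (360/450 nm) read kinetically over 4 min, last minus first point.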
Large screens that a line does not name were inactive; ! = not active in a repeat. Unless noted, the call rests on the fitted dose curve; in most records, active means well fitted curve in the direction sought with a large enough effect; inconclusive means small, poorly fitted or top-dose-only effect, or another doubt; inactive means no such curve, though single readings can be large; an effect the other way counts as inactive or inconclusive.

COc1ccc2c(c1)CCc1c(C(=O)N3CCCCCC3)noc1-2	FLuc inh inconclusive (no result: PK Bst)
[O-][N+]1=c2ccc(Nc3ccccc3)cc2=NC12CCCCC2	HADH2 inhib inconclusive, ALOX15 inhib 3.2µM, ERK AVP block inconclusive, HSD17B inh inconclusive (no result: PK Bst)
Cc1cc(C)n2cc(CSc3nnnn3C)nc2n1	HADH2 inhib 32µM, HSD17B inh 25µM
CCn1nc(NC(=O)c2cccnc2)c2cc3ccccc3nc21	none (no result: HADH2 inhib, ALOX15 inhib, ERK AVP block, HSD17B inh)
O=S(O)O.O=S(O)O.[Co].[NH2-].[NH2-].[NH2-].[NH2-]	none (no result: PK Bst)
CC(C)C(=O)N[C@@H]1CCCN1C(=O)/C=C\c1ccccc1	none (no result: PK Bst)
CCn1cc(C(=O)O)c(=O)c2cc(F)c(N3CCN[C@@H](C)C3)c(F)c21	HADH2 inhib 16µM, HSD17B inh 13µM (no result: PK Bst)
Cc1ccc(S(=O)(=O)NCc2ccccc2)cc1	none (no result: PK Bst)
COc1ccc(OC)c(NC2=NC3(CCCC3)N=C(N)N2)c1	none
Cc1ccc(N=Nc2c(O)c3ccccc3[nH]c2=O)c(S(=O)(=O)N(C)C)c1	FLuc inh 3.16µM (no result: PK Bst)
O=c1c2c3c(sc2ncn1/N=C/c1ccco1)CCCC3	none (no result: PK Bst)
COc1cc(C2NC(=O)c3ccccc3O2)cc(OC)c1OC (configuration not stated)	HSD17B inh 25.1µM
CCOC(=O)C1CCN(c2ncnc3c2oc2ccc(Cl)cc23)CC1	HADH2 inhib inconclusive, PK Bst inconclusive
Cc1cc(C)cc(NS(=O)(=O)c2ccc3[nH]cc(C(=O)NCc4ccco4)c(=O)c3c2)c1	ALOX15 inhib inconclusive, HSD17B inh 32µM
CN(C)S(=O)(=O)c1ccc(N2CCOCC2)nc1	HADH2 inhib 25µM, HSD17B inh 25µM
CN1CCN(c2ncc3nc(-c4cc(F)cc(F)c4)c(=O)n(-c4ccccc4)c3n2)CC1	HADH2 inhib 25µM, ALOX15 inhib inconclusive, HSD17B inh 10µM (no result: PK Bst)
CO[C@H]1COC(=O)[C@H](C)COC(=O)[C@@H](OCc2ccccc2)/C=C\[C@@H]1C	none (no result: PK Bst)
CCC(C)c1ccc(NC(=O)c2cccnc2)cc1 (configuration not stated)	FLuc inh 25µM (no result: PK Bst)
COc1ccc(Br)cc1C1CC(=O)N2CN(Cc3ccccc3)CSC2=C1C#N (configuration not stated)	HADH2 inhib 2µM, ALOX15 inhib 2.5µM, HSD17B inh inconclusive (no result: PK Bst)
COc1cccc(C(=O)N2CCN(C(=O)c3cccc(F)c3)CC2)c1	none
Nc1c(C(O)(C(F)(F)F)C(F)(F)F)ccc2ccccc12	HADH2 inhib inconclusive, HSD17B inh 32µM
Cc1c2oc3c(C)ccc(C(=O)N[C@@H]4C(=O)N[C@H](C(C)C)C(=O)N5CCC[C@H]5C(=O)N(C)CC(=O)N(C)[C@@H](C(C)C)C(=O)O[C@@H]4C)c3nc-2c(C(=O)N[C@@H]2C(=O)N[C@H](C(C)C)C(=O)N3CCC[C@H]3C(=O)N(C)CC(=O)N(C)[C@@H](C(C)C)C(=O)O[C@@H]2C)c(N)c1=O	ALOX15 inhib 12.6µM, HSD17B inh inconclusive (no result: FLuc inh, PK Bst)
CC1(C)CC(=O)c2c(nn(-c3ccccc3)c2N)C1	none
CC(C)CCN1CCc2nc(COc3ccccc3)c3c(c2C1)COC(C)C3 (configuration not stated)	none (no result: FLuc inh, PK Bst)
C#CCCCO/N=C1/C[C@@H](O)[C@@H](O)[C@@H]2[C@H]3C(=O)N(c4ccc(F)cc4F)C(=O)[C@@H]3CC[C@H]12	none (no result: PK Bst)
Nc1ccccc1C(=O)CC(N)C(=O)O (configuration not stated)	none (no result: HADH2 inhib, FLuc inh, PK Bst)
CC[C@@H](C)[C@H](NC(=O)OC(C)(C)C)c1nnc(S(=O)(=O)Cc2cc(C)ccc2C)o1	HADH2 inhib 2.5µM
CC1CC(C)CN(c2oc(-c3ccccc3Cl)nc2C#N)C1 (configuration not stated)	HADH2 inhib 1.58µM, HSD17B inh 25.1µM
c1cc(CSc2ncnc3nc[nH]c23)ccn1	none (no result: PK Bst)
CCCCC/C=C\C[C@H](O)/C=C\c1cccc(C[C@H](O)CCCCO)n1	ALOX15 inhib 20µM (no result: PK Bst)
CC(=O)OCC1OC(C#Cc2ccc(Br)cc2)C=CC1OC(C)=O (configuration not stated)	none (no result: FLuc inh, PK Bst)
Cc1oc(-c2ccc(F)cc2)cc1-c1nn2c(-c3ccco3)nnc2s1	HADH2 inhib inconclusive, ALOX15 inhib inconclusive, HSD17B inh 16µM
CC(C)(C)c1cc(C(c2cccnc2)N2CCN(CCO)CC2)cc(C(C)(C)C)c1O (configuration not stated)	ALOX15 inhib inconclusive, ERK AVP block inconclusive
COc1ccccc1NC=C1C(=O)OC(C)(C)OC1=O	FLuc inh 16µM (no result: PK Bst)
CCCn1c(-c2ccc(F)cc2)nc2c(NC(C)CCCN(CC)CC)nc(C)nc21 (configuration not stated)	HSD17B inh 25µM (no result: FLuc inh, PK Bst)
Cc1ccc(-n2c3c(cc(C(=O)NC4CCSC4=O)c2=O)C(=O)CCC3)cc1 (configuration not stated)	HSD17B inh 25µM
O=C(OCC1OC(OC(=O)c2cc(O)c(O)c(OC(=O)c3cc(O)c(O)c(O)c3)c2)[C@@H](OC(=O)c2cc(O)c(O)c(OC(=O)c3cc(O)c(O)c(O)c3)c2)C(OC(=O)c2cc(O)c(O)c(OC(=O)c3cc(O)c(O)c(O)c3)c2)C1OC(=O)c1cc(O)c(O)c(OC(=O)c2cc(O)c(O)c(O)c2)c1)c1cc(O)c(O)c(OC(=O)c2cc(O)c(O)c(O)c2)c1 (some centres not stated)	ALOX15 inhib 0.501µM, ERK AVP block 12.6µM, HSD17B inh 0.316µM (no result: HADH2 inhib, FLuc inh, PK Bst)
CC(C)C[C@H](N)c1nnc(S(=O)(=O)Cc2cccc(F)c2)o1	HADH2 inhib inconclusive
O=C1CCC[C@@H](C(C(=O)OCc2ccccc2)C(=O)OCc2ccccc2)C1	none (no result: PK Bst)
Cc1nc2ccccc2c2oc(C(=O)NCC3COc4ccccc4O3)cc12 (configuration not stated)	HADH2 inhib inconclusive, ERK AVP block 10µM (no result: PK Bst)
COc1ccccc1N1CCN(CCCCN2C(=O)c3ccccc3C2=O)CC1	HADH2 inhib 31.6µM! (no result: PK Bst)
CN1/C(=C\C(=O)c2cccs2)Sc2ccccc21	FLuc inh 6.31µM, PK Bst 6.56
O=C(O)c1cc(=O)[nH]c(=S)[nH]1	none (no result: PK Bst)
CC(C(=O)NC1CCCC1)N(C(=O)c1snc(C(N)=O)c1N)c1ccc2c(c1)OCCO2 (configuration not stated)	none (no result: PK Bst)
CCCCC(=O)Nc1cccc(NC(=O)CC)c1	none
COc1cccc(Cn2c(=O)c(-c3ccc(F)c(F)c3)nc3cncnc32)c1	ALOX15 inhib inconclusive (no result: PK Bst)
O=C(Nc1nc(-c2ccco2)cs1)c1ccccc1	HADH2 inhib inconclusive, ALOX15 inhib 16µM, FLuc inh inconclusive
CCOC(=O)CC1=C(C(=O)OCC)C(c2ccc(C)o2)C(C#N)=C(N)O1 (configuration not stated)	ALOX15 inhib inconclusive, HSD17B inh inconclusive
Oc1cc(O)c2c(c1)O[C@H](c1ccc(O)c(O)c1)[C@@H](O)[C@@H]2c1c(O)cc(O)c2c1O[C@@H](c1ccc(O)c(O)c1)[C@H](O)C2	HADH2 inhib 1µM, ALOX15 inhib inconclusive (no result: PK Bst)
COc1ccccc1CN1CC[C@@]2(CCCN(C(=O)c3c(C)noc3C)C2)C1	none (no result: PK Bst)
Nc1c(C(=O)OCC2CCCO2)c2nc3ccccc3nc2n1C1CCCCC1 (configuration not stated)	HADH2 inhib 32µM, PK Bst 8.9, HSD17B inh 3.2µM
Cc1nc(NCc2ccco2)c2c3c(sc2n1)CCC3	ERK AVP block inconclusive (no result: PK Bst)
Cc1nc(N2CCOCC2)c2nc(-c3ccccc3)n(CCCN(C)C)c2n1	HADH2 inhib inconclusive, HSD17B inh 25.1µM (no result: FLuc inh, PK Bst)
O=C(O)CCCCn1ccc(=O)[nH]c1=O	none (no result: PK Bst)
CCOC(=O)CCN1C(=O)[C@H]2[C@H]3[C@H](O)[C@H](O)C/C(=N/OCc4ccccc4)[C@@H]3CC[C@@H]2C1=O	none (no result: PK Bst)
CCC(O)c1cc2c(cc1NC(=O)c1cccs1)OCCO2 (configuration not stated)	ALOX15 inhib inconclusive, HSD17B inh 25µM
CSc1nc2[nH]c3c(c2c2ncnn12)CCCC3	PK Bst 0.42 (no result: HADH2 inhib, ALOX15 inhib, ERK AVP block, HSD17B inh)
Cn1c(C(=O)NCCCN2CCCC2=O)cc2c(=O)n3ccccc3nc21	HADH2 inhib 25µM, HSD17B inh 0.63µM
CN1C(=O)CSc2ccc(NC(=O)N3CCc4ccccc43)cc21	FLuc inh 12.6µM, PK Bst 8.22
Clc1ccc(CSCc2ccc(Cl)cc2Cl)c(Cl)c1	none (no result: PK Bst)
